Among the data in ChEMBL document CHEMBL3433997, “St. Jude Leishmania screening dataset” (2016) are inhibition values, retold here.

The first assay has as its target Hexose transporter 1 (Plasmodium falciparum) (UniProt O97467). The experiment in a line: ST_JUDE_LEISH: Cytotoxicity at 2uM final concentration against transgenic Leishmania Mexicana promastigotes LmPfHT that are glucose transport deficient and complemented with the Plasmodium falciparum hexose transporter. Activity is measured by DNA content using SYBR green in vitro. The format is functional.
One may read the inhibition as the drop in the measured response relative to a control, in per cent. Take `CCCc1cc(C(=O)N[C@@H](Cc2ccccc2)[C@H](O)CNC2CCOCC2)c(F)c(N2CCCCS2(=O)=O)c1`: the inhibition was found to be 5.47%.

As for `Cc1cccc2nc(-c3ccc(-c4cccc(C(=O)NCCN5CCCC5)c4)s3)[nH]c12`, the inhibition stood at 10.7%.

As to `COc1ccc(-c2cc(C(=O)N[C@@H](Cc3ccccc3)C(=O)NCCN3CCCCC3)ccc2O)cc1`, the inhibition amounted to 2.26%.

With `CCN(Cc1ccc(-c2ccc(C(F)(F)F)cc2)cc1)C(=O)Cn1c(SCc2cccc(F)c2F)cc(=O)c2cc(CN3CCCCC3)ccc21`, the inhibition is 0.7%.

`NS(=O)(=O)c1ccc(CNc2ccc3ncc(-c4ccc(OC(F)(F)F)cc4)n3n2)cc1`: the inhibition turned out to be 4.62%.

Turning to `CCCCc1cc(N2CCC(NC(C)=O)C2)nc(Nc2ccc(C)cc2)n1` (stereo not drawn), the inhibition was determined as 2.45%.

On to `CN1CCC(N2CCN(Cc3cccc(-c4cccc(-c5nc6ccccc6[nH]5)c4)c3)CC2)CC1`, for which the inhibition came out at 0.09%.

`c1ccc(-c2nc(NC3CCCCC3)cc(C3CC3)n2)nc1`: the inhibition amounted to 1.91%.

As for `Cc1cc(N[C@@H](Cc2ccccc2)C(=O)NC2CCCC2)nc(NCCOc2ccccc2)n1`, the inhibition is -1.48%.

In the case of `O=C(Nc1ccc([N+](=O)[O-])cc1)Nc1nc2ccc(Cl)cc2s1`, the inhibition was 4.52%.

As to `CCN(CCCN1CCCCC1)c1cc(C)nc(Nc2ccc(C)c(C)c2)n1`, the inhibition turned out to be 5.75%.

As for `C=CCOC(=O)N1CCC(CNCc2ccc(-c3ccc(-c4nc5ccccc5[nH]4)s3)cc2)C1` (stereo not drawn), the inhibition was determined as 6.02%.

As for `Cn1nc(-c2ccc(NC(=O)Nc3cc(C(F)(F)F)cc(C(F)(F)F)c3)c(F)c2)c2cnc(NCCN3CCOCC3)nc21`, the inhibition came out at 2.48%.

Turning to `N[C@@H](Cc1cc(I)c(Oc2ccc(O)c(C(=O)O)c2)c(I)c1)C(=O)O`, the inhibition is 3.91%.

Turning to `Cc1cccc2nc(-c3ccc(-c4ccc(CN5CCC(C(N)=O)CC5)cc4)cc3)[nH]c12`, the inhibition worked out at 5.37%.

In the case of `N#Cc1ccc(-c2ccc(C(=O)NCCCCN3CCC(c4cn(CCCO)c5ccccc45)CC3)cc2)cc1`, the inhibition is 1.61%.

Regarding `COc1ccc2[nH]ccc(=NN=Cc3cccc(C)n3)c2c1`, the inhibition was found to be 14.9%.

As to `COC(=O)Nc1cc(C(F)(F)F)ccc1N1CCCC(NS(=O)(=O)c2ccc(C(C)(C)C)cc2)C1` (stereo not drawn), the inhibition stood at 12.2%.

For `COc1cc(C(=O)Nc2cccc(-c3cn4cccc(C)c4n3)c2)cc(OC)c1OC`, the inhibition was determined as 10.9%.

In the case of `CC(CON1C(N)=NC(N)=NC1(C)C)Cc1ccc(Cl)cc1Cl` (stereo not drawn), the inhibition was -1.29%.

Turning to `CCC(CN1C(=N)NC(c2ccccc2)(c2ccccc2)C1=O)c1ccccc1` (stereo not drawn), the inhibition was -2.3%.

For the molecule `COc1cccc(Cn2ccc3c4c(N)nc(N)nc4ccc32)c1`, the inhibition was determined as 96%.

With `Cc1nc2nc(N)nc(N)c2c(C)c1Cc1ccccc1`, the inhibition came to 2.88%.

With `COc1cc(F)c2ncc(F)c(CCN3C[C@H](CNCc4ccc5c(n4)NC(=O)CS5)[C@H](O)C3)c2c1`, the inhibition is 1.28%.

Turning to `Cc1c(CCNC(=O)CCCN2CC(C)CC(C)C2)c2ccccc2n1C` (stereo not drawn), the inhibition is 3.38%.

Take `O=C(CN1CCN(S(=O)(=O)C=Cc2ccccc2)CC1)Nc1cc(C(F)(F)F)ccc1Cl`: the inhibition was determined as 7.6%.

On to `Cc1cnc(C(=O)Nc2cccc(-c3ccc(-c4nc5cc(C(F)(F)F)ccc5[nH]4)s3)c2)cn1`, for which the inhibition was 5.21%.

On to `Oc1cc(NC[C@H]2CCC[C@@H]2NCc2cc(Br)cc(Br)c2)nc2ccccc12`, for which the inhibition was 4.07%.

In the case of `Cc1ccc(NC(=O)c2ccc(N3CCC(c4ccccc4C)CC3)nc2)cc1`, the inhibition turned out to be 9.58%.

Regarding `CCc1ccc(CN2CCC(CNC(=O)c3cc(-c4ccccc4Cl)cs3)C2)cc1` (stereo not drawn), the inhibition came to 8.8%.

As to `Cc1ccc(Sc2ccc(NC(=O)CN3CCN(C(=O)c4ccco4)CC3)cc2)cc1C`, the inhibition came out at 9.65%.

As to `CCN(CC)Cc1cc(Nc2ccnc3cc(Cl)ccc23)ccc1O`, the inhibition was found to be 2.29%.

`Nc1c(Cl)cc(C(O)CNCCCCCOCCc2ccc3occc3c2)cc1Cl` (stereo not drawn): the inhibition was 3.64%.

`CCCCCCNC(=O)C1Cc2c([nH]c3ccccc23)C2(CCN(CCc3ccccc3)CC2)N1` (stereo not drawn): the inhibition was 0.47%.

Take `CCn1ncc2c(N3CCCC3=O)cc(C(=O)N[C@@H](Cc3ccccc3)[C@H](O)CNC(C)(C)c3cccc(OC)c3)cc21`: the inhibition was -0.95%.

As for `CN(C)c1ccc(-c2csc(C(=O)NC3CCCCN(Cc4ccc(C(C)(C)C)cc4)C3)c2)cc1` (stereo not drawn), the inhibition is -0.61%.

With `O=C(Nc1cc(F)cc(F)c1)N1CCOC(CCN2CCC3(CCc4ccccc43)CC2)(c2ccc(Cl)c(Cl)c2)C1` (stereo not drawn), the inhibition stood at 3.01%.

Regarding `CCc1cn2c3c(cc(C(=O)N[C@@H](Cc4cccc(Cl)c4)[C@H](O)CNC4CCCCC4)cc13)N(C)S(=O)(=O)CC2`, the inhibition was determined as 1.09%.

In the case of `OC(CNc1ccnc(Nc2ccccc2)n1)c1cccc(C(F)(F)F)c1` (stereo not drawn), the inhibition was found to be 4.22%.

In another assay the target is Glucose transporter (Leishmania mexicana) (UniProt O61059). The assay is described as follows: ST_JUDE_LEISH: Cytotoxicity at 2uM final concentration against transgenic Leishmania Mexicana promastigotes LmGT2 that are glucose transport deficient and complemented with the L. Mexicana glucose transporter 2. Activity is measured by DNA content using SYBR green in vitro. In kind it is functional.
With `CCCc1cc(C(=O)N[C@@H](Cc2ccccc2)[C@H](O)CNC2CCOCC2)c(F)c(N2CCCCS2(=O)=O)c1`, the inhibition was found to be 6.25%.

Turning to `Cc1cccc2nc(-c3ccc(-c4cccc(C(=O)NCCN5CCCC5)c4)s3)[nH]c12`, the inhibition turned out to be 9.13%.

`COc1ccc(-c2cc(C(=O)N[C@@H](Cc3ccccc3)C(=O)NCCN3CCCCC3)ccc2O)cc1`: the inhibition was determined as 4.04%.

Consider `CCN(Cc1ccc(-c2ccc(C(F)(F)F)cc2)cc1)C(=O)Cn1c(SCc2cccc(F)c2F)cc(=O)c2cc(CN3CCCCC3)ccc21`, for which the inhibition came to 5.02%.

As for `NS(=O)(=O)c1ccc(CNc2ccc3ncc(-c4ccc(OC(F)(F)F)cc4)n3n2)cc1`, the inhibition stood at 4.53%.

Consider `CCCCc1cc(N2CCC(NC(C)=O)C2)nc(Nc2ccc(C)cc2)n1` (stereo not drawn), for which the inhibition is 5.78%.

With `CN1CCC(N2CCN(Cc3cccc(-c4cccc(-c5nc6ccccc6[nH]5)c4)c3)CC2)CC1`, the inhibition was -3.95%.

On to `c1ccc(-c2nc(NC3CCCCC3)cc(C3CC3)n2)nc1`, for which the inhibition came to 1.62%.

Consider `Cc1cc(N[C@@H](Cc2ccccc2)C(=O)NC2CCCC2)nc(NCCOc2ccccc2)n1`, for which the inhibition came to 2.19%.

As to `O=C(Nc1ccc([N+](=O)[O-])cc1)Nc1nc2ccc(Cl)cc2s1`, the inhibition turned out to be 1.81%.

For the molecule `CCN(CCCN1CCCCC1)c1cc(C)nc(Nc2ccc(C)c(C)c2)n1`, the inhibition is 4.45%.

Regarding `C=CCOC(=O)N1CCC(CNCc2ccc(-c3ccc(-c4nc5ccccc5[nH]4)s3)cc2)C1` (stereo not drawn), the inhibition is 5.42%.

On to `Cn1nc(-c2ccc(NC(=O)Nc3cc(C(F)(F)F)cc(C(F)(F)F)c3)c(F)c2)c2cnc(NCCN3CCOCC3)nc21`, for which the inhibition was determined as 3.49%.

As for `N[C@@H](Cc1cc(I)c(Oc2ccc(O)c(C(=O)O)c2)c(I)c1)C(=O)O`, the inhibition stood at 3.61%.

In the case of `Cc1cccc2nc(-c3ccc(-c4ccc(CN5CCC(C(N)=O)CC5)cc4)cc3)[nH]c12`, the inhibition was 5.21%.

`N#Cc1ccc(-c2ccc(C(=O)NCCCCN3CCC(c4cn(CCCO)c5ccccc45)CC3)cc2)cc1`: the inhibition was determined as 1.21%.

As to `COc1ccc2[nH]ccc(=NN=Cc3cccc(C)n3)c2c1`, the inhibition was found to be 11.8%.

For the molecule `COC(=O)Nc1cc(C(F)(F)F)ccc1N1CCCC(NS(=O)(=O)c2ccc(C(C)(C)C)cc2)C1` (stereo not drawn), the inhibition was 7.77%.

In the case of `COc1cc(C(=O)Nc2cccc(-c3cn4cccc(C)c4n3)c2)cc(OC)c1OC`, the inhibition turned out to be 10.5%.

As to `CC(CON1C(N)=NC(N)=NC1(C)C)Cc1ccc(Cl)cc1Cl` (stereo not drawn), the inhibition is -0.29%.

With `CCC(CN1C(=N)NC(c2ccccc2)(c2ccccc2)C1=O)c1ccccc1` (stereo not drawn), the inhibition was 0.9%.

For the molecule `COc1cccc(Cn2ccc3c4c(N)nc(N)nc4ccc32)c1`, the inhibition worked out at 85.1%.

With `Cc1nc2nc(N)nc(N)c2c(C)c1Cc1ccccc1`, the inhibition came out at 1.2%.

For the molecule `COc1cc(F)c2ncc(F)c(CCN3C[C@H](CNCc4ccc5c(n4)NC(=O)CS5)[C@H](O)C3)c2c1`, the inhibition was -0.04%.

With `Cc1c(CCNC(=O)CCCN2CC(C)CC(C)C2)c2ccccc2n1C` (stereo not drawn), the inhibition stood at 3.01%.

As for `O=C(CN1CCN(S(=O)(=O)C=Cc2ccccc2)CC1)Nc1cc(C(F)(F)F)ccc1Cl`, the inhibition was 8.72%.

For `Cc1cnc(C(=O)Nc2cccc(-c3ccc(-c4nc5cc(C(F)(F)F)ccc5[nH]4)s3)c2)cn1`, the inhibition is 6.71%.

On to `Oc1cc(NC[C@H]2CCC[C@@H]2NCc2cc(Br)cc(Br)c2)nc2ccccc12`, for which the inhibition was 3.27%.

With `Cc1ccc(NC(=O)c2ccc(N3CCC(c4ccccc4C)CC3)nc2)cc1`, the inhibition is 8.1%.

In the case of `CCc1ccc(CN2CCC(CNC(=O)c3cc(-c4ccccc4Cl)cs3)C2)cc1` (stereo not drawn), the inhibition is 10.8%.

On to `Cc1ccc(Sc2ccc(NC(=O)CN3CCN(C(=O)c4ccco4)CC3)cc2)cc1C`, for which the inhibition is 6.7%.

As for `CCN(CC)Cc1cc(Nc2ccnc3cc(Cl)ccc23)ccc1O`, the inhibition was 4.65%.

As to `Nc1c(Cl)cc(C(O)CNCCCCCOCCc2ccc3occc3c2)cc1Cl` (stereo not drawn), the inhibition came to 1.96%.

For `CCCCCCNC(=O)C1Cc2c([nH]c3ccccc23)C2(CCN(CCc3ccccc3)CC2)N1` (stereo not drawn), the inhibition was 0.55%.

Regarding `CCn1ncc2c(N3CCCC3=O)cc(C(=O)N[C@@H](Cc3ccccc3)[C@H](O)CNC(C)(C)c3cccc(OC)c3)cc21`, the inhibition came out at 0.04%.

Take `CN(C)c1ccc(-c2csc(C(=O)NC3CCCCN(Cc4ccc(C(C)(C)C)cc4)C3)c2)cc1` (stereo not drawn): the inhibition was 1.96%.

As to `O=C(Nc1cc(F)cc(F)c1)N1CCOC(CCN2CCC3(CCc4ccccc43)CC2)(c2ccc(Cl)c(Cl)c2)C1` (stereo not drawn), the inhibition worked out at 1.78%.

As for `CCc1cn2c3c(cc(C(=O)N[C@@H](Cc4cccc(Cl)c4)[C@H](O)CNC4CCCCC4)cc13)N(C)S(=O)(=O)CC2`, the inhibition is -0.36%.

As to `OC(CNc1ccnc(Nc2ccccc2)n1)c1cccc(C(F)(F)F)c1` (stereo not drawn), the inhibition was determined as 0.68%.
